Assay results: PubChem BioAssay AID1851 (National Center for Advancing Translational Sciences (NCATS), 2009)
“And” between values parts separate entries of the source, which are not always exact repeats. Equal values may be shown once. Out of some 16,000 compounds screened, about 2,600 (16%) were called active. Roughly 20% stayed inconclusive and do not appear here. Calls come from the whole dose curve; as a rule, active = well fitted curve in the direction sought with a large enough effect; inconclusive = small, poorly fitted or top-dose-only effect, or effect the other way; inactive = no such curve, though single readings can be large or run the other way. These entries were drawn from the full list. More than one record can exist for a structure, and the calls need not agree.

Target: Cytochrome P450 2D6 (Homo sapiens) (UniProt P10635)
Assay: Cytochrome panel assay with activity outcomes
Conditions: recombinant CYP, pro-luciferin dealkylation, luminescence, p450-cyp2d6; series mostly up to 57.1 µM; activity, negative = inhibition: at the top concentration
% is set by controls: 0 for no effect and ±100 for the full control effect.

Sequence of Cytochrome P450 2D6 (Homo sapiens) (P10635 whole entry, looked up): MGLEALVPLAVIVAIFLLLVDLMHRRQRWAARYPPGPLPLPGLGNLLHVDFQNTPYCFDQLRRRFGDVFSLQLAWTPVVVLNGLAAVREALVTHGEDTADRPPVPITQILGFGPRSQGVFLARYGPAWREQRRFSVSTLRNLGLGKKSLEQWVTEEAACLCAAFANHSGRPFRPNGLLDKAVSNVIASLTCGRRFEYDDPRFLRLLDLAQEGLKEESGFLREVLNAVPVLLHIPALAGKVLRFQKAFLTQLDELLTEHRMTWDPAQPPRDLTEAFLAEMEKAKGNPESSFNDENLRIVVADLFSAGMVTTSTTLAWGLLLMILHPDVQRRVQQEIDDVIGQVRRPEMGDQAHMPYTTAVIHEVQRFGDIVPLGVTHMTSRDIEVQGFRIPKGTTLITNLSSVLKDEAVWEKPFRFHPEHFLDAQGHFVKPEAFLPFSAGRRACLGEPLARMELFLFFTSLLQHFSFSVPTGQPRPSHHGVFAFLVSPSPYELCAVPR

SMILES | activity, negative = inhibition | AC50
CCOc1ccc(Cl)cc1CNCCNCC(C)O (stereo unspecified) | – | 3.16 µM (active)
CCC[C@H]1C(=O)N2C(N(C)C)=Nc3ccc(C)cc3N2C1=O | -3.99% [at 25.6 µM] (inactive) | –
CC(=O)c1ccc(NC(=O)C2(c3ccccc3)CCOCC2)cc1 | -8.6% (inactive) | –
COc1cccc(C2=NOC(C(=O)NCc3ccccn3)C2)c1 (stereo unspecified) | -3.24% (inactive) | –
COc1cc(/C=C\C(=O)N2CCC=CC2=O)cc(OC)c1OC | -0.509% [at 25.6 µM] (inactive) | –
O=C(c1cnccn1)N1CCC[C@@]2(CCN(c3ncccn3)C2)C1 | -0.687% (inactive) | –
Cc1sc(=NC(=O)c2ccco2)n(C)c1-c1ccc(F)cc1 | 8.56% (inactive) | –
O=[N+]([O-])c1ccccc1N=Nc1c(O)[nH]c2ccc(S(=O)(=O)O)cc12 | -12.1% [at 11.4 µM] (inactive) | –
CN(C)Cc1cc(O)c(O)c(CN(C)C)c1 | 1.36% [at 11.4 µM] (inactive) | –
CCCc1cc(C(=O)Cc2nc3ccccc3s2)c(O)cc1O | – | 1.41 µM (active)
OC[C@@H]1O[C@@H](n2cnc3c(NC4CCCC4)ncnc32)[C@H](O)[C@H]1O | -1.52% (inactive) | –
Cc1ccccc1C(=O)NC(=S)NCC(=O)c1ccccc1 | 8.23% (inactive) | –
Brc1ccc(-c2nnc(-c3ccccc3)c(N3CCSCC3)n2)cc1 | -7.56% (inactive) | –
COc1c(O)ccc2c1CN1CCc3cc4c(cc3[C@@H]1C2)OCO4 | – | 0.158 µM (active)
Cc1noc(NS(=O)(=O)c2ccc(NC(=O)CC34CC5CC(CC(Br)(C5)C3)C4)cc2)c1C | 13% (inactive) | –
C=CCSc1ccsc1C(=O)O | 4.5% (inactive) | –
O=C(NCc1ccccc1)C(c1ccncc1)N(C(=O)c1csnn1)C1CC1 (stereo unspecified) | -26.9% (inactive) | –
CCn1c(-c2ccoc2C)n[nH]c1=S | 4.15% (inactive) | –
COCC(=O)N1CCC2(CCCN(c3ccncc3)C2)CC1 | -15.3% (inactive) | –
COC(=O)[C@@H]1[C@@H]2C[C@H]3c4[nH]c5cc(OC)ccc5c4CCN3C[C@@H]2C[C@H](OC(=O)c2cc(OC)c(OC)c(OC)c2)[C@H]1OC | -9.04% [at 25.6 µM] (inactive) | –
COc1ccc(-n2c(N)c(C(=O)NCc3ccco3)sc2=S)cc1 | 21.9% (inactive) | –
Cc1c2c(nc3ccccc13)-c1cccc(=O)n1C2 | -5.55% (inactive) | –
O=C(O)/C=C\c1c2ccc(=O)c(O)c-2oc2c(O)c(O)ccc12 | -4.81% [at 11.4 µM] (inactive) | –
Cc1ccc(-c2csc(N/N=C/c3ccco3)n2)cc1 | -14.3% (inactive) | –
COc1cccc(-c2cc(NCc3ccccc3)ncn2)c1 | – | 12.6 µM (active)
CCOC(=O)c1ccc(N2C(=O)CC(Nc3ccc(CCO)cc3)C2=O)cc1 (stereo unspecified) | -5.73% (inactive) | –

SMILES | activity, negative = inhibition | AC50
CS(=O)(=O)N1CCC[C@@]2(CCN(C(=O)Nc3ccccc3)C2)C1 | -1.65% (inactive) | –
CC(=O)Nc1cccc(N2C(=O)CCC2=O)c1 | 7.17% (inactive) | –
CCOC(=O)Nc1nc(-c2ccccc2)c(C)s1 | 1.52% [at 11.4 µM] (inactive) | –
COc1ccc2c(c1)-c1c(sn(-c3ccc(OC)c(OC)c3)c1=S)C(C)(C)N2 | 21.3% (inactive) | –
Cc1sc2nc(C3CC3)nc(SCC(=O)N3CC(=O)Nc4ccccc43)c2c1C | -27.5% (inactive) | –
CCn1c(SCc2cccc(C)c2)nnc1-c1ccc(C)cc1 | -14.5% (inactive) | –
C[C@@H](NC(=O)/C(C#N)=C/c1ccc(O)c(O)c1)c1ccccc1 | -7.05% (inactive) | –
COCCNc1ncnc2ccc(-c3ccc(C(=O)N(C)C)cc3)cc12 | 0.335% (inactive) | –
Cn1c(=O)n(CC#N)c2ccccc21 | 2.65% (inactive) | –
O=S(=O)(NCc1cc(-c2ccccc2Cl)no1)c1ccc(Cl)cc1 | – | 12.6 µM (active)
N#Cc1cccc(-c2nc(NCc3cccnc3)c3ccccc3n2)c1 | -8.94% (inactive) | –
O=C(Nc1ccc2c(c1)nc1n2CCN(C2CCCCC2)C1)NC1CCCCC1 | – | 12.6 µM (active)
FC(F)(F)c1cc(C(F)(F)F)c2ccc(N/N=C/c3cccc(Cl)c3)nc2n1 | 13.3% (inactive) | –
COc1ccc(-c2nc(C(=O)N3CCN(C)CC3)sc2-c2ccc(OC)cc2)cc1 | -10.4% (inactive) | –
CSc1nc(Cl)cc(N(CCO)CCO)n1 | 2.7% (inactive) | –
COC(=O)c1ccc(C(=O)OC)c(NC(=S)N2CCN(c3ccccc3)CC2)c1 | -16.5% (inactive) | –
O=C1Nc2ccc([N+](=O)[O-])cc2C1(O)N1CCCCCC1 (stereo unspecified) | -2.3% (inactive) | –
CCOC(=O)C1=C(C)N=C2c3ccccc3C(=O)C2C1c1ccc(C)cc1 (stereo unspecified) | -2% (inactive) | –
COc1ccccc1CNc1nc(-c2ccc(N(C)C)cc2)nc2ccccc12 | – | 10 µM (active)
O=c1cc(-c2ccccc2)[nH]n1-c1ccc([N+](=O)[O-])cc1 | 0.207% (inactive) | –
Cc1oc2c(C)c(O)ccc2c(=O)c1-c1ccc2ccccc2n1 | -5.6% (inactive) | –
S=c1[nH]nc(CSCc2ccccc2Cl)n1-c1ccccc1 | -16.7% (inactive) | –
C[n+]1cc(-c2ccccc2)n2c1CCCCC2 | -26.8% (inactive) | –
Clc1ccc2c(c1)N(CCCN1CCCC13CCCCC3)c1ccccc1S2 | – | 0.00794 µM (active)
Cc1sc2c(c1C)c(=O)n(-c1ccccc1)c1nnc(C)n21 | -7.69% (inactive) | –
N#CC1=C(N)OC2=C(CC/C2=C\c2ccccc2)C1c1ccccc1 (stereo unspecified) | -7.69% (inactive) | –

SMILES | activity, negative = inhibition | AC50
CCC(CC)C(=O)Nc1cccc(C(=O)Nc2ccc(OC)cc2[N+](=O)[O-])c1 | 13% (inactive) | –
COCCn1c(=O)c(-c2cn(C)c3ccccc23)nc2cnc(Oc3cccc(Cl)c3)nc21 | 4.74% (inactive) | –
COc1cccc(Nc2ncc3nc(C)c(=O)n(-c4ccccc4)c3n2)c1 | -7.35% (inactive) | –
O=C(CN1C(=O)NC2(CCCC2)C1=O)NCCC1=CCCCC1 | 5.39% (inactive) | –
CN(C)CCCc1cc(C(=O)Nc2ccc(-c3ccncc3)cc2)ccc1O | – | 5.01 µM (active)
O=C(COc1ccc2ccccc2c1)NNC(=O)Cc1cccc2ccccc12 | -1.19% (inactive) | –
CNC(=O)[C@H]1O[C@H](n2cnc3c(NCc4cccc(I)c4)ncnc32)[C@@H](O)[C@@H]1O | -3.89% (inactive) | –
Cc1cc(C)n(CC(O)COc2ccccc2)n1 (stereo unspecified) | -20.6% (inactive) | –
Cc1ccc(-c2cc(C(F)F)n3ncc(C(=O)Nc4c(C)nn(Cc5c(Cl)cccc5Cl)c4C)c3n2)cc1 | -10.1% (inactive) | –
O=C(c1cnccn1)N1CCC2(CC1)CCN(C(c1ccccc1)c1ccccc1)CC2 | – | 3.98 µM (active)
NC(=O)NCc1ccc(Cl)cc1 | -19.7% (inactive) | –
CN(C)Cc1cc(C(C)(C)C)ccc1-c1ccc(C(C)(C)C)cc1CN(C)C | 4.2% [at 11.4 µM] (inactive) | –
CC[C@@]12CCCN3CCc4c(n(c5ccccc45)C(=O)C1)[C@H]32 | – | 20 nM (active) and 251 nM (active)
Cc1cc(NC(=O)CSc2n[nH]c(-c3cccs3)n2)no1 | -3.95% (inactive) | –
CCOc1ccc(NC(=O)CCNS(=O)(=O)c2ccc3c(c2)c(=O)n(C)c(=O)n3C)cc1 | 6.62% (inactive) | –
N[C@@H](C(=O)O)c1ccc(C(=O)O)c(C(=O)O)c1 | – | 7.94 µM (active) and inactive
CCc1ccc2c(-c3cccc(Cl)c3)nc(=O)n(CC)c2n1 | -15% (inactive) | –
CCOc1ccccc1NC(=O)CCC(=O)O | 3.08% (inactive) | –
CC1=C(C)/C(=N\OC(=O)/C=C/c2ccccc2)C=CC1=O | -17.9% (inactive) | –
CC(C)(C)c1ccc(C(=O)N2CCC(C(=O)NCCC3=CCCCC3)CC2)cc1 | – | 22.4 µM (active)
N#CCCn1c(=O)c(-c2cccc(C#N)c2)nc2cnc(N3CCOCC3)nc21 | -0.118% (inactive) | –
COCC(=O)Nc1ccc(-c2cn3cccnc3n2)cc1 | 23.5% (inactive) | –
Cc1c(NC(=O)C2CCN(S(=O)(=O)c3ccc(Cl)cc3)CC2)c(=O)n(-c2ccccc2)n1C | 10.2% (inactive) | –
Cc1cccc(-n2cccc2)c1C#N | 4.73% (inactive) | –
CC(C)NC(=O)c1ccccc1NC(=O)/C=C/c1ccc([N+](=O)[O-])cc1 | 2.09% (inactive) | –
COn1c(-c2ccccc2)nc2c1CCc1nonc1-2 | -10.9% (inactive) | –

SMILES | activity, negative = inhibition | AC50
C[N+](C)(CCCOc1ccccc1)c1ccccc1 | – | 0.0158 µM (active)
COc1ccc(N2CCN(Cc3nc4c(c(=O)n(C)c(=O)n4C)n3CC(C)=O)CC2)cc1 | 0.904% (inactive) | –
Cc1cnc2cc(Cl)ccc2c1SCC(=O)O | 8.22% [at 11.4 µM] (inactive) | –
CN(C)c1ncc2nc(-c3ccc(Cl)cc3)c(=O)n(Cc3cccs3)c2n1 | 0.505% (inactive) | –
CCCc1cc(=O)oc2cc(OCc3nn[nH]n3)ccc12 | -1.03% (inactive) | –
CCN1CCC[C@H]1CNC(=O)c1c(OC)ccc(Br)c1OC | – | inactive and 200 nM (active)
Cc1cnc(CNc2ncncc2-c2c(C)noc2C)cn1 | -3.29% (inactive) | –
NC(=O)CSc1nc2sc(-c3ccccc3)cc2c(=O)n1N | -10.4% (inactive) | –
CCN(CC)S(=O)(=O)c1cc(C(=O)Nc2ccccc2C(=O)O)ccc1OC | 0.338% (inactive) | –
O=S(=O)(c1ccccc1)N1CCC2(CCCN(C(c3ccccc3)c3ccccc3)C2)CC1 | – | 0.501 µM (active)
CCC(C)NC(=O)c1cnn2c(C)c3c(nc12)CCCC3 (stereo unspecified) | -19.4% (inactive) | –
O=C(Nc1ccc(-c2cc3ccccc3oc2=O)c(Cl)c1)c1cccnc1 | 7.04% (inactive) | –
CC(=O)N1CCC2(CC1)CN(c1ccncc1)C2 | 11.3% (inactive) | –
COc1cccc(-c2cc(NCc3cccs3)ncn2)c1 | – | 12.6 µM (active)
CN1CCCN([C@@H](c2ccccc2)c2ccc(Cl)cc2)CC1 | – | 0.251 µM (active)
S=C(NCCSCc1ccc(Cl)cc1Cl)Nc1ccccc1 | – | 6.31 µM (active)
Cc1cc(C=O)c(C)n1-c1ccc(N2CCCCC2)c([N+](=O)[O-])c1 | 27.9% (inactive) | –
CCCc1nnc(NC(=O)C(CC)OC(=O)c2cc(C)nc3ccccc23)s1 (stereo unspecified) | -10.4% (inactive) | –
CCCOc1cc(N)ccc1C(=O)OCCN(CC)CC | – | 2 µM (active)
COc1cccc(=O)c2c(C)n(-c3cc(C)cc(C)c3)c(C)c12 | 11.5% (inactive) | –
CCn1c(SCC(=O)N/N=C/C=C\c2ccccc2[N+](=O)[O-])nnc1-c1ccccc1 | -25.4% (inactive) | –
CCn1c(CC(C)C)n[nH]c1=S | -7.94% (inactive) | –
O=C(c1ccc(F)cc1)C1CCN(CCCCc2ccccc2)CC1 | – | 0.0126 µM (active)
